Measured values: PubChem BioAssay (NCATS)
Inconclusive results are not listed. Where a call stands in place of a potency, no number is given. The source made the active and inactive calls. Calls follow the shape of the dose curve; as a rule, active = well fitted cell-killing curve with a large enough effect; inconclusive = small, poorly fitted or top-dose-only effect; inactive = flat fitted curve, though single readings scatter.
Potency is read from the fitted curve at half-maximal effect.

Assay: Cell Viability - LYMP2-006 (AID 978); also: nearly all actives have a fitted effect of over 60% in size
Conditions: LYMP2-006 lymphoblastoid cell viability, qHTS; series mostly up to 92.2 µM
From the text: NIH Chemical Genomics Center [NCGC]
NIH Molecular Libraries Screening Centers Network [MLSCN]
National Institutes of Environmental Health Sciences [NIEHS]
National Toxicology Program [NTP]
We have developed a 1536-well cell-based assay for quantitative high throughput screening (qHTS) against a number of cell lines to determine in vitro cytotoxicity of small molecules. This particular assay uses a human lymphoblastoid cell line (LYMP2-006) purchased from Coriell Institute for Medical Research.
NCGC Assay Protocol Summary:
The CellTiter-Glo luminescent cell viability assay (Promega) is a homogeneous method to measure the number of viable cells in culture. The end point readout of this assay is based on quantitation of intracellular ATP, an indicator of metabolic activity, using the luciferase reaction. Luciferase catalyzes the oxidation of beetle Luciferin to oxyluciferin and light in the presence of ATP. The luminescent signal is proportional to amount of ATP present.
Using the CellTiter-Glo luminescent cell viability assay, the amount of cellular ATP was measured in the lymphoblastoid cell line with complete culture medium following compound treatment for 24 hours. The assay was performed in opaque white Kalypsys 1536-well plates. In the screen, tetraoctylammonium bromide was used as positive control. Library compounds were measured for their ability to cause acute toxicity in the cell line, as reflected by a decrease in intracellular ATP levels, in a concentration-dependent manner. […] AC50 values were determined from concentration-response data modeled with the standard Hill equation.
qHTS protocol for CellTiter Glo lymphoblastoid cellular assay
[Step] [Parameter] [Value] [Description]
1. Reagent; 5 uL; 2500 lymphoblastoid cells/well
2. Time; 5 hr; 37 C incubation
4. Controls; 23 nL; Tetraoctylammonium bromide 6.4pM to 92 uM
5. Time; 24 hr; 37 C incubation
6. Reagent; 5 uL; CellTiter Glo reagent
7. Time; 30 min; Room Temperature
8. Detection; Luminescence; Viewlux plate reader
Keywords: cell viability, cytotoxicity, lymphoblastoid cell line, luminescence, NTPHTS, NTPHTS_NCGC, NIEHS, DSSTox, MLSMR, MLSCN, NIH Roadmap, qHTS, NCGC
With `CN(C)[C@@H]1C(=O)C(C(N)=O)=C(O)[C@@]2(O)C(=O)C3=C(O)c4c(O)cccc4[C@@](C)(O)[C@H]3[C@H](O)[C@@H]12` the Potency was “inactive”.
For `COc1ccc(C(c2ccc(OC)cc2)C(Cl)(Cl)Cl)cc1`, the Potency was “inactive”.
In the case of `CCOCCOC(C)=O`, the Potency is reported as “inactive”.
With `O=[N+]([O-])c1c2ccccc2cc2ccccc12` the Potency was “inactive”.
With `C1CCC(NC2CCCCC2)CC1` the Potency was “inactive”.
For `CC(=O)[O][Hg][c]1ccccc1`, the Potency was 1.58 µM (active).
With `O=[N+]([O-])c1c(Cl)c(Cl)cc(Cl)c1Cl` the Potency was “inactive”.
In the case of `C=CC(=O)NCNC(=O)C=C`, the Potency is reported as “inactive”.
In the case of `O=[N+]([O-])c1cc([N+](=O)[O-])c2ccccc2c1`, the Potency is reported as “inactive”.
For `Nc1ccc(Sc2ccc(N)cc2)cc1`, the Potency was “inactive”.
For `O=S(=O)(c1ccc(Cl)cc1)c1ccc(Cl)cc1`, the Potency was “inactive”.
With `Nc1ccc(Cl)cc1N` the Potency was “inactive”.
With `Cc1cc(O)ccc1Cl` the Potency was “inactive”.
In the case of `OCCCBr`, the Potency is reported as “inactive”.
In the case of `O=C(O)COc1ccccc1`, the Potency is reported as “inactive”.
With `CC(C)(O)C(=O)Nc1ccc([N+](=O)[O-])c(C(F)(F)F)c1` the Potency was “inactive”.
With `Nc1ccc([N+](=O)[O-])cc1` the Potency was “inactive”.
In the case of `CN(C)NC(=O)CCC(=O)O`, the Potency is reported as “inactive”.
For `Nc1ccc(Cl)cc1`, the Potency was “inactive”.
For `O=C(O)C(Cl)Cl`, the Potency was “inactive”.
In the case of `COC(C)(C)CCCC(C)C/C=C/C(C)=C/C(=O)OC(C)C` (stereo unspecified), the Potency is reported as “inactive”.
With `CCCCOC(=O)c1ccccc1C(=O)OCc1ccccc1` the Potency was “inactive”.
With `c1cc2ccc3cccc4ccc(c1)c2c34` the Potency was “inactive”.
In the case of `CCOP(=O)(NC(C)C)Oc1ccc(SC)c(C)c1` (stereo unspecified), the Potency is reported as “inactive”.
For `CCCCCCCCc1ccc(O)cc1`, the Potency was “inactive”.
With `CCCCC(CC)COC(=O)c1ccccc1C(=O)OCC(CC)CCCC` (stereo unspecified) the Potency was “inactive”.
